# Bioassay records: PubChem, several laboratories
# DTT redox prof = compounds producing H2O2 with reducing agent – biochemical, NIH compound library profiling, artefact control for MLSCN library redox annotation, primary screen | 0.03% of 200,000 active | activation, % at 10 µM | DTT-dependent redox cycling H2O2, phenol red/HRP absorbance; 100% = 100 µM peroxide control, 0% = buffer | AID 878;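 active = activation of at least 50% relative to the plate's high and low controls in the primary single-dose screen; inactive = activation below 50%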;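 also: compound incubated with DTT at 0.8 mM final as the reducing agent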
# Hsp70 act = switches on Hsp70 transcription | HeLa Hsp70 promoter luciferase reporter, luminescence; scaled: vehicle 0, proteasome-inhibitor control 100% | activation, % at 10 µM | 0.04% of 200,000 active;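 active = activation above the mean across all tested compounds plus 3 SD, cutoff set per campaign, cut at about 5.5% in these data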;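 also: 100% = MG132 at 30 µM as the positive control and 0% = DMSO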
# HSV replic up = HSV replication enhancement; 0.005% of 220,000 active; HSV replication augmentation in cells, fold increase; AID 1956; maximum fold increase; in the data active = maximum fold increase above about 1.5; tested in PC3 cells
# Wee1 stabilizer = human Wee1 degradation inhibition, primary screen; P30291; 1.2% of 220,000 active; reporter increase, % at 5 µM; HeLa Luc-Wee1K328M stability, luciferase luminescence; 100% = proteasome inhibitor MG132 effect;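 active = activation above the mean of all tested compounds plus 3 SD, set per screening run, cut at about 8.8% in these data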;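 also: cells exposed to compound for 20 h before luminescence read; 0% = DMSO alone and 100% = MG132 at 30 µM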
# p97 ATPase inh = inhibitors of human p97 ATPase. P55072. recombinant p97 ATPase, Kinase-Glo ATP luminescence, 3 h. inhibition, % at 8 µM. 0.42% of 220,000 active; in the data active = inhibition above about 15%;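 also: 0% = DMSO vehicle and 100% = wells lacking enzyme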
# Target sequence (P55072 whole entry, looked up): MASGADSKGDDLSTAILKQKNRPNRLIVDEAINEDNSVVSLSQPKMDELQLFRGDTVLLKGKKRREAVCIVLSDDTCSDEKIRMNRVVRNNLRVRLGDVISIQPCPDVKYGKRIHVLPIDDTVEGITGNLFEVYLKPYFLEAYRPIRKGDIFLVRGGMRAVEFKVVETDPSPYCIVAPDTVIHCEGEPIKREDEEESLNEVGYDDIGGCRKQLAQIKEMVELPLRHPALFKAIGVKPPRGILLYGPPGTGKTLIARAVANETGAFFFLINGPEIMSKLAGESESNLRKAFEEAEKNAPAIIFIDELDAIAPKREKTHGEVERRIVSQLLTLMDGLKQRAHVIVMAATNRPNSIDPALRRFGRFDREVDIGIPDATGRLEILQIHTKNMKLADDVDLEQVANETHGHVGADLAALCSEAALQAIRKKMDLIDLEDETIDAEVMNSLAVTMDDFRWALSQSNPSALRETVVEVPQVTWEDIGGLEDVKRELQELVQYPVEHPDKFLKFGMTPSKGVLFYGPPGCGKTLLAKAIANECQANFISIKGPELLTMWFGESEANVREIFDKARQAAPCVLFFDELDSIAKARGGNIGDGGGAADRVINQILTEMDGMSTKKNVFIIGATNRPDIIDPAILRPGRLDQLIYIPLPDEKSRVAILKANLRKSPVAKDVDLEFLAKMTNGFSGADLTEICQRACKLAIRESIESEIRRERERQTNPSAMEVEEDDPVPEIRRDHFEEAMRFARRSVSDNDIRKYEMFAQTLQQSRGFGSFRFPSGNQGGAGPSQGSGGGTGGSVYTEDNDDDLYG
# Wee1 degr conf = confirmation of human Wee1 degradation inhibitors; shares compounds with Wee1 stabilizer; HeLa Luc-Wee1K328M degradation, luminescence; vehicle 0%, proteasome-blocked wells 100%; activation, % at 5 µM; 4% of 1,100 active; AID 1410; in the data active = activation above about 8.9%
# Numbers without * were called inactive; i = inactive; / = no result given. Rows were chosen to be rich in hits. Some 1.6% of all compounds tested hit in one or more screens of this group.
SMILES,DTT redox prof,Hsp70 act,HSV replic up,Wee1 stabilizer,p97 ATPase inh,Wee1 degr conf
CC1CCN(CCn2c(=S)[nH]c3ncccc3c2=O)CC1,1,0,/,0,4,/
CCCN1CCN(c2ncnc3c2nnn3Cc2ccccc2)CC1,2,0,/,2,0,/
COc1ccc(C2/C=C\CN(S(=O)(=O)c3ccc(-c4ccccc4)cc3)CC(=O)N2Cc2ccc(F)cc2)cc1 (configuration not stated),/,/,i,/,/,/
COc1ccc(NC(=O)c2n[nH]c(=O)c3ccccc23)cc1S(=O)(=O)N1CCCCC1,0,0,i,-2,-1,/
Cc1ccc(OCCNc2cc(N3CCN(CCO)CC3)ccc2[N+](=O)[O-])cc1C,0,0,i,-3,-5,/
O=[N+]([O-])c1ccc(/C=C/c2ccncc2)cc1,/,/,i,18*,4,-1
COc1cc(-c2nnc(-c3ccc(N4CCOCC4)cc3)o2)cc(OC)c1OC,2,0,i,0,3,/
Cc1ccc2c3c(c(SCC(=O)Nc4nonc4C)nc2c1)CCCC3,1,0,i,13*,2,2
Cc1cc(C)nc(N2CCN(c3nc(C)cc(C)n3)CC2)n1,2,0,i,-3,6,/
C=CCc1cccc2cc(C(=O)NC3CCCCC3)c(=O)oc12,-1,0,i,17*,2,-1
CC(C)CCNC(=O)c1cc(-c2ccncc2)nc2ccc(S(=O)(=O)N3CCOCC3)cc12,0,0,i,11*,1,1
O=C(CCC1CCCC1)N1CCC(N2CCCCCC2)CC1,-1,0,i,12*,-4,3
NC(=O)c1csc(-c2ccncc2)n1,2,0,i,2,2,/
CCCn1c(O)c(C=Nc2ccccc2)sc1=S,-1,0,i,-2,5,/
COC(=O)[C@@H]1C[C@H]2CC[C@H](O)C[C@H]2N1Cc1ccc(Cl)cc1,/,/,i,/,/,/
COc1ccc(C)cc1-n1nnnc1SCc1nc2ccccc2s1,1,0,/,0,-9,/
CCOC(=O)/C(C#N)=C1/SC(CC)C(=O)N1c1ccc(C)cc1 (configuration not stated),3,0,i,0,0,/
Cc1ccc(-n2nnc3c(=O)n(CC(=O)N4CCOCC4)cnc32)cc1,0,0,i,12*,8,0
COc1ccc(CN2CCCC(C(=O)c3ccc(SC)cc3)C2)cc1Cn1cccn1 (configuration not stated),-1,-1,i,0,-2,/
C=CCNc1cc(C)oc(=O)c1C(=O)CC,0,0,i,0,6,/
C[C@H](O)[C@@H](C(=O)N1CCN(C(=O)OC(C)(C)C)CC1)n1cc(CCCCNC(=O)OC(C)(C)C)nn1,1,0,i,22*,2,0
Cn1c(SC/C=C/c2ccccc2)nnc1-c1ccco1,3,0,i,12*,4,0
COc1cccc(-c2nnc(-c3ccco3)o2)c1,0,0,i,11*,2,4
CCC(C)NC(=O)Cn1cnc2sc(C)c(S(=O)(=O)N3CCN(c4ncccn4)CC3)c2c1=O (configuration not stated),0,0,i,16*,7,1
CCOC(=O)C1(C)NC(c2ccco2)C2C(=O)N(c3ccc(C)cc3)C(=O)C21 (configuration not stated),-1,-1,i,1,3,/
SMILES,DTT redox prof,Hsp70 act,HSV replic up,Wee1 stabilizer,p97 ATPase inh,Wee1 degr conf
NS(=O)(=O)c1cccc(NC(=O)CSc2nc3ccc(Cl)cc3[nH]2)c1,0,0,i,12*,5,-3
Cc1ccc(O)c(C(CC(=O)NCc2ccco2)c2ccccc2)c1 (configuration not stated),-1,0,i,11*,-1,2
CC(C)CC(NC(=O)C1CCCCC1)C(=O)NCc1ccccn1 (configuration not stated),0,0,i,2,3,/
Cc1cc(Cl)ccc1NC(=S)Nc1ccccn1,1,0,i,15*,6,12*
CN1/C(=C\C(=O)c2cccnc2)Sc2ccccc21,-1,0,i,13*,-5,5
CCOc1ccccc1NC(=S)NCc1ccco1,0,1,i,12*,3,-1
CCS(=O)(=O)N1CCN(c2ccc([N+](=O)[O-])c(NCC3CCCO3)c2)CC1 (configuration not stated),2,0,i,12*,4,1
CCN(CC)CCNC(=O)c1cn(C)c2ccc(S(=O)(=O)N(C)C3CCCCC3)cc2c1=O,-1,0,i,3,-2,/
O=C(C[n+]1cn(C(F)F)c2ccccc21)c1ccc(OC(F)F)cc1,0,1,i,15*,1,-1
C/C(=N\N)c1c(-c2ccccc2)c2cc(C)ccc2[nH]c1=O,/,/,i,-2,-1,/
CCSc1nn2c(=O)c3ccccc3nc2s1,1,0,i,15*,-2,1
O=C1CCCN1CCC12CC3CC(CC(C3)C1)C2,1,0,i,12*,5,2
O=C(O)COc1ccc(=O)n(-c2ccccc2)n1,0,0,i,0,-3,/
CC(C)(C)c1ccc(OCc2ccc(C(=O)N3CCOCC3)o2)cc1,0,0,i,13*,-6,1
CCSc1nccc(-c2nn(-c3ccc(C)cc3)ccc2=O)n1,0,1,i,0,-1,/
CCOC(=O)C1(Cc2cccc(OC)c2)CCN(CC2CC=CCC2)CC1 (configuration not stated),0,0,i,12*,0,1
COc1cccc(C(=O)NC(=S)NCc2ccco2)c1,0,0,i,14*,0,0
COc1cccc(CC(=O)Nc2nc3ccccc3[nH]2)c1,0,0,i,12*,-2,1
O=C1/C(=C/c2cccnc2)CC/C1=C\c1cccnc1,0,0,i,3,2,/
CN(CC(O)COc1ccccc1F)C1CCCCC1 (configuration not stated),0,0,i,11*,-2,1
CCOc1ccc(NC(=O)c2ccc(OC)cc2)cc1,0,0,i,2,1,/
C/C(=C\c1ccccc1)C(=O)Nc1nccs1,-2,0,i,-1,3,/
Cc1ccccc1-n1c(C)cc(/C=N/NC(=O)c2ccncc2)c1C,2,0,i,-1,8,/
